Screening results from PubChem.
TbHK1 inh = T. brucei hexokinase 1 inhibition | recombinant TbHK1, G6PDH-coupled NADH A340 | inhibition, % at 10 µM | hit rate 0.11% among 220,000 | AID 1430;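 active means inhibition of 50% or more in the single-dose primary screen; inactive means inhibition below 50%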
p97 inhibitor = inhibitors of human p97 ATPase; P55072; inhibition, % at 8 µM; recombinant p97 ATPase, Kinase-Glo ATP luminescence, 3 h; hit rate 0.42% among 220,000; AID 1481; in the data active means inhibition above about 15%;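 further: 0% = DMSO vehicle and 100% = wells lacking enzyme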
DTT redox prof = compounds producing H2O2 with reducing agent – biochemical, NIH compound library profiling, artefact control for MLSCN library redox annotation, primary screen. DTT-dependent redox cycling H2O2, phenol red/HRP absorbance; 100% = 100 µM peroxide control, 0% = buffer. hit rate 0.03% among 200,000. activation, % at 10 µM. AID 878;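 active means activation of at least 50% relative to the plate's high and low controls in the primary single-dose screen; inactive means activation below 50%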;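 further: compound incubated with DTT at 0.8 mM final as the reducing agent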
G6PDH counter = counter-screen for G6PDH assay hits: L. mesenteroides G6PDH inhibition; Purified L. mesenteroides G6PDH, diaphorase/resazurin coupled fluorescence, 45 min; inhibition, % at 5 µM; hit rate 0.12% among 200,000; in the data active means inhibition above about 50%
S1P3 antag = antagonists of human S1P3 receptor; CHO S1P3 NFAT-BLA reporter, FRET fluorescence, antagonist mode; inhibition, % at 4.98 µM; hit rate 0.27% among 170,000;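 active means inhibition above the plate cutoff, the mean inhibition of test wells on that plate plus 3 SD, cut at about 28% in these data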;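 further: cells challenged with S1P at its EC80 of 0.8 µM; blue over green emission ratio from cleaved BLA substrate after 4 h stimulation; 0% = S1P-stimulated wells and 100% = unstimulated DMSO-only wells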
Target sequence (Q99500 whole entry, looked up): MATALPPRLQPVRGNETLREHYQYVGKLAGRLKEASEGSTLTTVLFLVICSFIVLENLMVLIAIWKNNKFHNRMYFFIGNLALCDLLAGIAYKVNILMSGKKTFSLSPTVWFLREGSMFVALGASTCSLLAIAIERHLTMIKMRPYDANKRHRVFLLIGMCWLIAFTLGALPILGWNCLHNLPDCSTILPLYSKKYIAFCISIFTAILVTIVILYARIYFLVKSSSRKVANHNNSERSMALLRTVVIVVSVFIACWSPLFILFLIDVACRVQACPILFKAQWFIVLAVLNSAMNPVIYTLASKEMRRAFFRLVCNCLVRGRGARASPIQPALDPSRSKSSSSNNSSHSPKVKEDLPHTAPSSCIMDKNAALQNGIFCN
Numbers without * were called inactive; . = no result given. Sampled rows, rich in hits. Any-hit rate of the full collection: about 0.84%.

SMILES	TbHK1 inh	p97 inhibitor	DTT redox prof	G6PDH counter	S1P3 antag
CCOC(=O)c1sc2nc(NC(=O)c3cccs3)sc2c1C	.	.	.	.	69.7*
CCN(CC)CC(=O)Nc1sc2c(c1C(=O)c1ccccc1OC)CCC2	-7.0	1.0	-0.6	10.7	-32.2
CN(C)c1nc(N)nc(-c2nc3ccccc3s2)n1	-0.2	4.7	0.4	-30.3	60.1*
Cc1ccc(Cl)cc1NC1=C/C(=N\S(=O)(=O)c2cccs2)c2ccccc2C1=O	-12.7	7.9	0.4	53.5*	.
Cc1ccc(NC(=O)CS(=O)CC(=O)NCCCN(C)c2ccccc2)cc1 (configuration not stated)	-3.3	-1.8	0.1	0.2	-29.1
CC1(C)Cc2ccccc2C2=NNC(=O)C2=N1	21.9	1.8	-1.4	51.8*	-14.0
CC(C)C(OC(=O)CN1C(=O)COc2ccccc21)C(=O)NC1CCCC1 (configuration not stated)	-0.3	0.5	-0.9	-2.1	17.7
C=CCOC(=O)C1=C(C)OC(N)=C(C#N)C1c1ccc(OC)c(CSc2ccccn2)c1 (configuration not stated)	0.5	6.4	0.3	-8.2	-4.2
Cn1cc(/C=N/n2cnc3scc(-c4ccc(Cl)cc4)c3c2=O)c2ccccc21	-23.0	5.3	-0.2	1.4	56.4*
Cc1ccc(S(=O)(=O)n2nc(OC(=O)c3ccco3)cc2N)cc1	6.6	1.1	-0.3	.	-8.1
COc1ccc(C(=O)NCc2ccc3c(c2)cc(C)n3C)cc1OC	1.4	4.2	-0.2	2.2	-0.9
CCCS(=O)(=O)N1CCN(C(=O)c2cc(OC)cc(OC)c2)CC1	0.7	-1.1	-0.2	24.0	94.6*
O=[N+]([O-])c1cc(CN2CCN(c3ccccc3)CC2)c(O)c2ncccc12	-4.4	7.6	-0.1	62.2*	15.6
CC(C)(C)c1ccc(C(=O)NCc2cccnc2)cc1	5.5	4.9	0.3	4.6	74.7*
CCn1c2ccccc2c2nnc(SCC(=O)NCc3cccs3)nc21	-10.5	-3.0	-1.4	0.1	.
Cc1ccc(NC(=O)CN2C(=O)N/C(=C/c3cc(C)n(-c4ccc(C(=O)O)cc4)c3C)C2=O)cc1	-11.3	6.8	-1.1	-1.3	-8.5
COC(=O)c1ccc2c(c1O)C(=O)c1ccccc1C2=O	-9.1	-0.5	0.4	53.1*	.
CC(/C=N\NC(=O)c1cccnc1)c1ccccc1 (configuration not stated)	-5.3	-3.4	0.6	.	.
O=C1NC(=S)S/C1=C\c1ccc(SCc2ccco2)o1	38.0	52.5*	-0.1	13.2	6.5
Cc1cc(=O)n2cccc(O)c2n1	-6.9	-0.4	0.0	56.5*	-0.6
O=[N+]([O-])c1cc(F)c2cccnc2c1O	-14.6	2.0	.	.	-12.7
Cn1c(SCc2ccccc2)nnc1-c1c[nH]c2ccccc12	-1.5	0.4	-1.1	-21.7	.
O=C(Nc1cccc(C(F)(F)F)c1)c1ccc2nc(-c3ccco3)c(-c3ccco3)nc2c1	-0.2	-0.6	1.4	11.3	.
Cc1[nH][nH]c(=O)c1C(c1ccc(-c2ccc(Cl)cc2Cl)o1)c1c(C)[nH][nH]c1=O	-0.6	20.2*	0.0	32.4	.
COc1cccc(NS(=O)(=O)c2ccc3c(c2)C2C=CCC2C(c2ccc(C(=O)O)cc2)N3)c1 (configuration not stated)	9.5	14.7*	0.3	1.9	-12.1
SMILES	TbHK1 inh	p97 inhibitor	DTT redox prof	G6PDH counter	S1P3 antag
Cc1[nH]c2ccccc2c1Cc1nnc(SCC(N)=O)o1	4.2	5.4	0.0	18.3	81.5*
Clc1ccc(Nc2nc(NCCN3CCOCC3)nc(N3CCOCC3)n2)cc1	0.8	4.6	0.3	-22.5	-34.3
Cc1cccc(NC(=O)C2=C(O)c3ccccc3N(C)S2(=O)=O)c1	-9.6	3.1	2.9	-21.3	.
Oc1ccccc1/C=N/Nc1ncc(Br)cn1	-4.4	2.3	-0.1	58.0*	-6.2
CC1=NN(c2ccc(C)c(C)c2)C(=O)C1C(c1cccc(O)c1)C1C(=O)N(c2ccc(C)c(C)c2)N=C1C (configuration not stated)	-16.7	35.4*	1.8	5.4	.
CCCC(=O)NC(=S)c1c(C)n(C)n(-c2ccccc2)c1=O	-23.6	2.6	0.4	1.8	-6.4
Cc1ccc(C2=NC(=O)/C(=C/c3cc(O)c(O)c(Br)c3)S2)cc1	11.5	31.1*	0.1	3.8	-8.3
Nc1ccc(Sc2cc(Cl)nc(N)n2)cc1	2.3	-1.6	0.6	-27.4	.
O=C(N/N=C/C(Br)=C/c1ccccc1)C(O)c1ccccc1 (configuration not stated)	-24.2	-8.0	.	.	-0.6
